# Reference: PMC8384837, “Expanding the binding specificity for RNA recognition by a PUF domain”
# Residue numbers refer to the chain shown, from its start.
# Experiments:
# Assay in all cases: yeast three-hybrid, YBZ-1, SC-Leu-His + 0.5 mM 3-AT, 4 days
# Settings in all cases: tags: N-Gal4 AD-HA kept; label: inside an RPR1-promoter hybrid RNA with tandem MS2 sites; ssRNA
# PUM1 PUF domain R4-RCG = PUM1 PUF domain R4-RCG (Homo sapiens, UniProt Q14671 828-1176, N971R;H972C;Q975G)
# Procedure, shortened: (§1)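 A centromeric plasmid in strain YBZ-1 co-expressed Pumilio-1 PUF domain libraries, randomized at the three base-contacting residues of each repeat, with matching RNA elements; the strain carries a LexA–MS2 coat fusion and a HIS3 reporter. After four days on SC-Leu (input) or SC-Leu-His + 0.5 mM 3-AT (selection), the repeat regions were PCR-amplified and Illumina-sequenced. The interaction score is the log change in variant frequency from input to selection, using log2 and a pseudocount of 1 where absent.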
# PUM1 PUF domain R4-APS = PUM1 PUF domain R4-APS (Homo sapiens, UniProt Q14671 828-1176, N971A;H972P;Q975S)
# Procedure, shortened: as §1
# PUM1 PUF domain R5-DHL = PUM1 PUF domain R5-DHL (Homo sapiens, UniProt Q14671 828-1176, C1007D;R1008H;Q1011L)
# Procedure, shortened: as §1
# PUM1 PUF domain R6-SWC = target: T1, PUM1 PUF domain R6-SWC (Homo sapiens, UniProt Q14671 828-1176, N1043S;Y1044W;Q1047C)
# T1 sequence: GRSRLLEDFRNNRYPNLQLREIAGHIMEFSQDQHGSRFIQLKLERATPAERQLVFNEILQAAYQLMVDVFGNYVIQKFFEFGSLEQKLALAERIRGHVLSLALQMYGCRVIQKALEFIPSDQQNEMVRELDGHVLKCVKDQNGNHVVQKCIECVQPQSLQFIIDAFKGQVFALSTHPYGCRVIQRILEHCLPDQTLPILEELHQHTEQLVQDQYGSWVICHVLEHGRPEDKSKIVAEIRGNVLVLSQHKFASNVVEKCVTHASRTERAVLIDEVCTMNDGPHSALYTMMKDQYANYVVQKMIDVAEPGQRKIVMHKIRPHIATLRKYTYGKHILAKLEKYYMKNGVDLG
# Procedure, shortened: as §1
# PUM1 PUF domain R8-KKR = PUM1 PUF domain R8-KKR (Homo sapiens, UniProt Q14671 828-1176, N1122K;Y1123K;Q1126R)
# Procedure, shortened: as §1
# PUM1 PUF domain R4-VGI = PUM1 PUF domain R4-VGI (Homo sapiens, UniProt Q14671 828-1176, N971V;H972G;Q975I)
# Procedure, shortened: as §1
# PUM1 PUF domain R5-PRE = PUM1 PUF domain R5-PRE (Homo sapiens, UniProt Q14671 828-1176, C1007P;Q1011E)
# Procedure, shortened: as §1
# PUM1 PUF domain R6-FWV = target: T2, PUM1 PUF domain R6-FWV (Homo sapiens, UniProt Q14671 828-1176, N1043F;Y1044W;Q1047V)
# T2 sequence: T1 sequence with S216F, C220V
# Procedure, shortened: as §1
# PUM1 PUF domain R4-DWM = PUM1 PUF domain R4-DWM (Homo sapiens, UniProt Q14671 828-1176, N971D;H972W;Q975M)
# Procedure, shortened: as §1
# PUM1 PUF domain R8-RRV = PUM1 PUF domain R8-RRV (Homo sapiens, UniProt Q14671 828-1176, N1122R;Y1123R;Q1126V)
# Procedure, shortened: as §1
# PUM1 PUF domain R3-DHL = PUM1 PUF domain R3-DHL (Homo sapiens, UniProt Q14671 828-1176, C935D;R936H;Q939L)
# Procedure, shortened: as §1
# PUM1 PUF domain R3-TYH = PUM1 PUF domain R3-TYH (Homo sapiens, UniProt Q14671 828-1176, C935T;R936Y;Q939H)
# Procedure, shortened: as §1
# PUM1 PUF domain R1-KWM = PUM1 PUF domain R1-KWM (Homo sapiens, UniProt Q14671 828-1176, S863K;R864W;Q867M)
# Procedure, shortened: as §1
# PUM1 PUF domain R1-GRH = PUM1 PUF domain R1-GRH (Homo sapiens, UniProt Q14671 828-1176, S863G;Q867H)
# Procedure, shortened: as §1
# PUM1 PUF domain R3-LHA = PUM1 PUF domain R3-LHA (Homo sapiens, UniProt Q14671 828-1176, C935L;R936H;Q939A)
# Procedure, shortened: as §1
# PUM1 PUF domain R5-AAD = PUM1 PUF domain R5-AAD (Homo sapiens, UniProt Q14671 828-1176, C1007A;R1008A;Q1011D)
# Procedure, shortened: as §1
# PUM1 PUF domain R5-ASR = PUM1 PUF domain R5-ASR (Homo sapiens, UniProt Q14671 828-1176, C1007A;R1008S;Q1011R)
# Procedure, shortened: as §1
# PUM1 PUF domain R5-WSR = PUM1 PUF domain R5-WSR (Homo sapiens, UniProt Q14671 828-1176, C1007W;R1008S;Q1011R)
# Procedure, shortened: as §1
# PUM1 PUF domain R3-WYS = PUM1 PUF domain R3-WYS (Homo sapiens, UniProt Q14671 828-1176, C935W;R936Y;Q939S)
# Procedure, shortened: as §1
# PUM1 PUF domain R3-FIG = PUM1 PUF domain R3-FIG (Homo sapiens, UniProt Q14671 828-1176, C935F;R936I;Q939G)
# Procedure, shortened: as §1
# PUM1 PUF domain R5-DHL, sequence (Q14671 828-1176 C1007D/R1008H/Q1011L): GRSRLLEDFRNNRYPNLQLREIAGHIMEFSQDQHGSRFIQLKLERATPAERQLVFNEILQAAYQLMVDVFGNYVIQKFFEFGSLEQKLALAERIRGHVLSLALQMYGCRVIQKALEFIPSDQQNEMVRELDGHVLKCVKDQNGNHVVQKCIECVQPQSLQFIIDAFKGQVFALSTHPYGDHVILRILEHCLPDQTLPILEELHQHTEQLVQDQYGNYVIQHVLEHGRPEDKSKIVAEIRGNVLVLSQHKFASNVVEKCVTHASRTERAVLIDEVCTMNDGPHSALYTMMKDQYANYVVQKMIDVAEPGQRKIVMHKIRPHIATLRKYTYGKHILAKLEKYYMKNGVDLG
# PUM1 PUF domain R5-PRE, sequence (Q14671 828-1176 C1007P/Q1011E): as the sequence (Q14671 828-1176 C1007D/R1008H/Q1011L) above, with D180P, H181R, L184E counted along it
sequence,measurement,setting,value
GGCUAGAACUAGUGGAUCCCCCGGCGCCCGGCGGCUCGAGCCCGGGUAAGUGUAAAUAGUCUGCAUGCCGCCGGGCGCCAUGCCUGCAGGUCGACUCUAGAAAACAUG,binding signal,PUM1 PUF domain R4-RCG,3.26 log2 enrichment (interaction score)
same,binding signal,PUM1 PUF domain R4-APS,4.36 log2 enrichment (interaction score)
same,binding signal,PUM1 PUF domain R5-DHL,3.58 log2 enrichment (interaction score)
same,binding signal,PUM1 PUF domain R6-SWC,3.92 log2 enrichment (interaction score)
same,binding signal,PUM1 PUF domain R8-KKR,1.33 log2 enrichment (interaction score)
same,binding signal,PUM1 PUF domain R4-VGI,2.49 log2 enrichment (interaction score)
same,binding signal,PUM1 PUF domain R5-PRE,3.07 log2 enrichment (interaction score)
same,binding signal,PUM1 PUF domain R6-FWV,4.97 log2 enrichment (interaction score)
same,binding signal,PUM1 PUF domain R4-DWM,6.03 log2 enrichment (interaction score)
same,binding signal,PUM1 PUF domain R8-RRV,0.86 log2 enrichment (interaction score)
same,binding signal,PUM1 PUF domain R3-DHL,3.42 log2 enrichment (interaction score)
same,binding signal,PUM1 PUF domain R3-TYH,2.88 log2 enrichment (interaction score)
GGCUAGAACUAGUGGAUCCCCCGGCGCCCGGCGGCUCGAGCCCGGGUAAGUGUAAAUUGUCUGCAUGCCGCCGGGCGCCAUGCCUGCAGGUCGACUCUAGAAAACAUG,binding signal,PUM1 PUF domain R1-KWM,3.92 log2 enrichment (interaction score)
same,binding signal,PUM1 PUF domain R1-GRH,2.32 log2 enrichment (interaction score)
GGCUAGAACUAGUGGAUCCCCCGGCGCCCGGCGGCUCGAGCCCGGGUAAGUGUAAUUAGUCUGCAUGCCGCCGGGCGCCAUGCCUGCAGGUCGACUCUAGAAAACAUG,binding signal,PUM1 PUF domain R3-LHA,3.56 log2 enrichment (interaction score)
GGCUAGAACUAGUGGAUCCCCCGGCGCCCGGCGGCUCGAGCCCGGGUAAGCGUAAAUAGUCUGCAUGCCGCCGGGCGCCAUGCCUGCAGGUCGACUCUAGAAAACAUG,binding signal,PUM1 PUF domain R8-KKR,5.03 log2 enrichment (interaction score)
same,binding signal,PUM1 PUF domain R8-RRV,2.4 log2 enrichment (interaction score)
GGCUAGAACUAGUGGAUCCCCCGGCGCCCGGCGGCUCGAGCCCGGGUAAGUGUGAAUAGUCUGCAUGCCGCCGGGCGCCAUGCCUGCAGGUCGACUCUAGAAAACAUG,binding signal,PUM1 PUF domain R5-DHL,2.54 log2 enrichment (interaction score)
same,binding signal,PUM1 PUF domain R5-PRE,3.8 log2 enrichment (interaction score)
same,binding signal,PUM1 PUF domain R5-AAD,2.97 log2 enrichment (interaction score)
GGCUAGAACUAGUGGAUCCCCCGGCGCCCGGCGGCUCGAGCCCGGGUAAGUGUCAAUAGUCUGCAUGCCGCCGGGCGCCAUGCCUGCAGGUCGACUCUAGAAAACAUG,binding signal,PUM1 PUF domain R5-DHL,2.14 log2 enrichment (interaction score)
same,binding signal,PUM1 PUF domain R5-ASR,5.07 log2 enrichment (interaction score)
same,binding signal,PUM1 PUF domain R5-WSR,5.87 log2 enrichment (interaction score)
GGCUAGAACUAGUGGAUCCCCCGGCGCCCGGCGGCUCGAGCCCGGGUAAGUGUAAAUGGUCUGCAUGCCGCCGGGCGCCAUGCCUGCAGGUCGACUCUAGAAAACAUG,binding signal,PUM1 PUF domain R1-KWM,1.15 log2 enrichment (interaction score)
GGCUAGAACUAGUGGAUCCCCCGGCGCCCGGCGGCUCGAGCCCGGGUAAGUGUACAUAGUCUGCAUGCCGCCGGGCGCCAUGCCUGCAGGUCGACUCUAGAAAACAUG,binding signal,PUM1 PUF domain R4-APS,1.86 log2 enrichment (interaction score)
same,binding signal,PUM1 PUF domain R4-DWM,4.24 log2 enrichment (interaction score)
GGCUAGAACUAGUGGAUCCCCCGGCGCCCGGCGGCUCGAGCCCGGGUAAGUGUAAAUCGUCUGCAUGCCGCCGGGCGCCAUGCCUGCAGGUCGACUCUAGAAAACAUG,binding signal,PUM1 PUF domain R1-GRH,1.98 log2 enrichment (interaction score)
GGCUAGAACUAGUGGAUCCCCCGGCGCCCGGCGGCUCGAGCCCGGGUAAGUGUUAAUAGUCUGCAUGCCGCCGGGCGCCAUGCCUGCAGGUCGACUCUAGAAAACAUG,binding signal,PUM1 PUF domain R5-PRE,2.73 log2 enrichment (interaction score)
same,binding signal,PUM1 PUF domain R5-ASR,1.28 log2 enrichment (interaction score)
GGCUAGAACUAGUGGAUCCCCCGGCGCCCGGCGGCUCGAGCCCGGGUAAGUGUAAGUAGUCUGCAUGCCGCCGGGCGCCAUGCCUGCAGGUCGACUCUAGAAAACAUG,binding signal,PUM1 PUF domain R3-LHA,6.33 log2 enrichment (interaction score)
same,binding signal,PUM1 PUF domain R3-WYS,2.89 log2 enrichment (interaction score)
same,binding signal,PUM1 PUF domain R3-FIG,3.51 log2 enrichment (interaction score)
